# Measured values reported in PubChem BioAssay AID504374 (National Center for Advancing Translational Sciences (NCATS), 2011).
# Hit rate of the full screen: of about 1,500 compounds, about 100 (6.7%) were called active. Not shown: some 7% with an inconclusive outcome. The entries come from a sample that favours actives as a whole. Values without a mark were called inactive. Calls come from the whole dose curve; as a rule, active = well fitted inhibition curve with a large enough effect; inconclusive = small, poorly fitted or top-dose-only effect, or effect the other way; inactive = flat fitted curve, though single readings scatter.
# Target: Runt-related transcription factor 1 (Homo sapiens) + Core-binding factor subunit beta (Homo sapiens) (UniProt Q01196+Q13951)
# Sequence (Q01196 whole entry, looked up): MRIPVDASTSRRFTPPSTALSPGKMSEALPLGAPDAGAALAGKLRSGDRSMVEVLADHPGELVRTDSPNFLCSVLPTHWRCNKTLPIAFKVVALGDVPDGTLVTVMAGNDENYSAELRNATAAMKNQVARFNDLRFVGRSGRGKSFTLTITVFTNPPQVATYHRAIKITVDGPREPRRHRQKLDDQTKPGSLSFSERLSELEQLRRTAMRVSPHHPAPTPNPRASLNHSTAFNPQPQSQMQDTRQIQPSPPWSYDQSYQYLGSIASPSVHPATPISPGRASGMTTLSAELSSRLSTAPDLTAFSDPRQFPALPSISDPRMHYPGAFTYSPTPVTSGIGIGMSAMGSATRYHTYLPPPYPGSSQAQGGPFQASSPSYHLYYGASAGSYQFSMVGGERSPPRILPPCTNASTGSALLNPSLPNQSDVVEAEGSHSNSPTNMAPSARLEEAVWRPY
# Sequence (Q13951 whole entry, looked up): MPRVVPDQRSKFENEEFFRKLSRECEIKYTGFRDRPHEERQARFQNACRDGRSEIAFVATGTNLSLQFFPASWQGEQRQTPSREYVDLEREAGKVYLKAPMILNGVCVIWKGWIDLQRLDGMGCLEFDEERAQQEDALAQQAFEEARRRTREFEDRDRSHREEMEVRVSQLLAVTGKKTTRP
# Experiment: qHTS Assay for Compounds Blocking the Interaction Between CBF-beta and RUNX1 for the Treatment of Acute Myeloid Leukemia: Hit Validation; note: nearly all actives have a fitted effect of over 60% in size
# Conditions: AlphaScreen CBFb-His/RUNX1-biotin binding; series mostly up to 59.8 µM; activity, negative = inhibition: at the top concentration
# Procedure, shortened: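 Compounds were added to a premixed CBF-beta-His/RUNX1-biotin complex (30 nM each, 20 min) for 15 min. Nickel and streptavidin AlphaScreen beads followed for 90 min at room temperature, with emission at 440 nm […].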
# % is set by controls: 0 for no effect and ±100 for the full control effect; potency is the fitted concentration of half-maximal effect.
Structure (SMILES),"activity, negative = inhibition [%]",Potency
CCOC(=O)CSc1nnc(Cn2nnc3ccccc32)n1-c1ccc(F)cc1,-4.39,
O=C(NN1C(=O)CSC1=S)C(=O)NN1C(=O)CSC1=S,,8.91 µM (active)
COc1ccc(/C(C)=N/NC(=O)Cn2nc([N+](=O)[O-])cc2C)cc1,-7.96,
Nc1cc(=O)[nH]c(SCC(=O)Nc2cc(Cl)ccc2Cl)n1,-10,
COc1ccccc1/C=C/C=N/n1c(-c2ccccn2)n[nH]c1=S,,11.2 µM (active)
CC(=O)c1cc(C#N)c(SCc2ccccn2)nc1C,-7.25,
O=C(CSc1ccc(-c2ccccn2)nn1)NCc1ccccc1,,5.62 µM (active)
Cc1cc(NC(=O)c2c(-c3c(F)cccc3Cl)noc2C)no1,-7.12,
COc1ccc(/C=N/NC(=O)c2ccc3nc[nH]c3c2)cc1OC,-0.42,
CCn1c(NC(=O)C(C)C)c(-c2cccs2)c(=O)c2ccccc21,-7.71,
Cc1cc2nc3ccc(=[N+](C)C)cc-3sc2cc1N,,6.31 µM (active)
COC(=O)CC1C(=O)NCCN1C(=S)Nc1ccc(F)cc1 (centres undefined),0.286,
COc1ccc(NC(=O)c2cccs2)cn1,4.88,
CCNC(=S)N1N=C2c3ccccc3CCC2C1c1ccc(F)cc1 (centres undefined),7.45,
Cc1ccc(C)c(C(=O)CCC(=O)O)c1,-2.23,
COC(=O)c1cccnc1Oc1ccccc1,-13.6,
S=c1[nH]ccn1-c1ccccc1Cl,-10.1,
COc1ccc(-n2c(=S)[nH]c(=O)c3cccnc32)cc1,-1.85,
O=C(O)c1cccnc1C(=O)O,,14.1 µM (active)
Cc1oc(S(=O)(=O)N2CCCC2)cc1C(=O)Nc1ccc(F)cc1,-4.36,
Cc1cc(C)cc(NC(=O)NCC(O)COc2ccc([N+](=O)[O-])cc2)c1 (centres undefined),3.3,
COc1ccc(/C=N/NC(=O)c2ccco2)cc1OCc1ccccc1,-0.527,
Cc1onc(-c2c(F)cccc2Cl)c1C(=O)Nc1ccccc1N1CCOCC1,-11.4,
CCOC(=O)c1nn(-c2ccc([N+](=O)[O-])cc2)cc1O,-0.376,
CCOC(=O)CN1NC2(CCCCCC2)NC1=S,-2.8,
CC1=CC(=O)CC(C)(C)C1(O)/C=C/C(C)=C/C(=O)O (centres undefined),-3.77,
C=C(C)C(=O)Nc1cccnc1Oc1ccc(F)cc1F,-0.381,
COc1ccc(/C(C#N)=C/c2ccccn2)cc1,9.94,
Cc1cc(OCC(=O)c2cccc(C(F)(F)F)c2)n2cnnc2n1,1.34,
